Inconclusive results are not listed. Activity calls are given as the source filed them. Calls follow the shape of the dose curve; as a rule, active = well fitted curve in the direction sought with a large enough effect in the repeat runs; inconclusive = weak or mixed curves; inactive = no such curve, though single readings can be large; an effect the other way counts as inactive or inconclusive.
Experiment: qHTS assay for identifying genotoxic compounds that show differential cytotoxicity against isogenic chicken DT40 cell lines with known DNA damage response pathways - wild type cell line (AID 743012); also: nearly all actives have a fitted effect of over 60% in size
Conditions: DT40 wild type chicken cells viability, CellTiter-Glo, 40 h; series mostly up to 68.4 µM; activity change, negative = cytotoxicity: at the top concentration
Summary of the method: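 Using parental DT40 (300 cells/well), compounds delivered in DMSO incubate 40 h at 37 C/5% CO2. CellTiter-Glo reagent then stands 30 min at room temperature, and luminescence gives cell viability.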
% is scaled to controls: 0 for no effect and ±100 for the full control effect; potency is read from the fitted curve at half-maximal effect.

SMILES	activity change, negative = cytotoxicity	Potency
C[Si]1(C)O[Si](C)(C)O[Si](C)(C)O[Si](C)(C)O[Si](C)(C)O1	-5.75% (inactive)	
O=Cc1ccccc1Cl	-1.27% (inactive)	
COS(=O)(=O)O	17.6% (inactive)	
CC(=O)OC(C)=O	7.17% [at 95 µM] (inactive)	
CCCCSCCCC	9.81% (inactive)	
CC(=O)OCC(=O)Nc1cc(C#N)cc(NC(=O)COC(C)=O)c1Cl	0.589% (inactive)	
CC1(C)Cc2cccc(N)c2O1	2.56% (inactive)	
CC1CCc2c(N3CCC(O)CC3)c(F)cc3c(=O)c(C(=O)O)cn1c23 (stereo not given)		26.6 µM (active)
O=C1OCCO1	14% [at 95 µM] (inactive)	
COc1c2occc2c(OC)c2c(=O)cc(C)oc12	-7.89% [at 31.4 µM] (inactive)	
CC(C)OC(=O)CCC(=O)OC(C)C	-18.9% (inactive)	
Nc1nc(-c2ccccc2)c(Br)c(=O)[nH]1	5.13% (inactive)	
CC1(C)[C@H]2CC[C@](C)(C2)[C@H]1O	7.35% [at 95 µM] (inactive)	

Experiment: qHTS assay for identifying genotoxic compounds that show differential cytotoxicity against isogenic chicken DT40 cell lines with known DNA damage response pathways - Rev3 mutant cell line (AID 743014); also: nearly all actives have a fitted effect of over 55% in size
Conditions: chicken DT40 Rev3-/- viability, CellTiter-Glo, 40 h; series mostly up to 68.4 µM; activity, negative = cytotoxicity: at the top concentration

SMILES	Potency	activity, negative = cytotoxicity
Cc1ccnc(N)c1	48.6 µM (active)	
Cc1c(C(=O)c2c[nH]n(C)c2=O)ccc(S(C)(=O)=O)c1C1=NOCC1		0.121% [at 31.4 µM] (inactive)
C#CCN[C@@H]1CCc2ccccc21		9.5% (inactive)
[O]=[Mo](=[O])=[O]		7.94% [at 31.4 µM] (inactive)
N#CCC(=O)NN		-4.91% (inactive)
CC(O)CC(C)O (stereo not given)		2.26% (inactive)
C[Si]1(C)O[Si](C)(C)O[Si](C)(C)O[Si](C)(C)O[Si](C)(C)O1		-0.317% (inactive)
CC(C)c1ccc(C=O)cc1		-14% (inactive)
CC(=O)c1cc(C)oc1C		-0.348% [at 95 µM] (inactive)
O=Cc1ccccc1Cl		9.24% (inactive)
COS(=O)(=O)O		1.35% (inactive)
C=C(C)[C@@H]1CC=C(C)C(=O)C1		-10.6% (inactive)
CC(=O)OCC(=O)Nc1cc(C#N)cc(NC(=O)COC(C)=O)c1Cl		5.76% (inactive)
CCCCCCCCCCCCCBr	54.3 µM (active)	
CC1(C)Cc2cccc(N)c2O1		-5.25% (inactive)
O=C1OCCO1		0.117% [at 95 µM] (inactive)
CNCCS(=O)(=O)O		2.65% [at 95 µM] (inactive)
CCCCOC(=O)C(C)O (stereo not given)		-20.6% (inactive)
COc1c2occc2c(OC)c2c(=O)cc(C)oc12		-8.14% [at 31.4 µM] (inactive)
CC(C)OC(=O)CCC(=O)OC(C)C		-27.8% (inactive)

Experiment: qHTS assay for identifying genotoxic compounds that show differential cytotoxicity against isogenic chicken DT40 cell lines with known DNA damage response pathways - Rad54/Ku70 mutant cell line (AID 743015); also: nearly all actives have a fitted effect of over 60% in size
Conditions: DT40 Rad54/Ku70 mutant viability, CellTiter-Glo, 40 h; series mostly up to 66.8 µM; activity change, negative = cytotoxicity: at the top concentration

SMILES	Potency	activity change, negative = cytotoxicity
Cc1ccnc(N)c1	48.6 µM (active)	
Cc1c(C(=O)c2c[nH]n(C)c2=O)ccc(S(C)(=O)=O)c1C1=NOCC1		1.77% [at 30.7 µM] (inactive)
CC(=O)Nc1ccc(OC(=O)c2ccccc2OC(C)=O)cc1		5.53% (inactive)
C#CCN[C@@H]1CCc2ccccc21		8.38% (inactive)
CCC/C=C(\C=O)CC		4.64% (inactive)
CCCCCCCCCCCCCCCCCCOCCO		0.731% [at 30.7 µM] (inactive)
[O]=[Mo](=[O])=[O]		0.0912% [at 30.7 µM] (inactive)
N#CCC(=O)NN		7.4% (inactive)
CC(O)CC(C)O (stereo not given)		7.63% (inactive)
C[Si]1(C)O[Si](C)(C)O[Si](C)(C)O[Si](C)(C)O[Si](C)(C)O1		-1.57% (inactive)
CC(C)c1ccc(C=O)cc1		7.24% (inactive)
CC(=O)c1cc(C)oc1C		4.84% [at 95.1 µM] (inactive)
O=Cc1ccccc1Cl		4.26% (inactive)
COS(=O)(=O)O		0.853% (inactive)
ONc1ccccc1		-0.561% [at 95.1 µM] (inactive)
CC(=O)OC(C)=O		4.57% [at 95.1 µM] (inactive)

SMILES	Potency	activity change, negative = cytotoxicity
NCC1(Cc2noc(=O)[nH]2)CCCCC1		-10% (inactive)
CCCCSCCCC		-0.149% (inactive)
C=C(C)[C@@H]1CC=C(C)C(=O)C1		12.4% (inactive)
CC(=O)OCC(=O)Nc1cc(C#N)cc(NC(=O)COC(C)=O)c1Cl		7.01% (inactive)
CCCCCCCCCCCCCBr		-10% (inactive)
CC1(C)Cc2cccc(N)c2O1		-5.38% (inactive)
O=C1OCCO1		6.15% [at 95.1 µM] (inactive)
CNCCS(=O)(=O)O		5.45% [at 95.1 µM] (inactive)
CCCCOC(=O)C(C)O (stereo not given)		-4.39% (inactive)
COc1ccc2c(c1)c1c3n2CCN(C)C3=NCC1	23.7 µM (active)	
C=CC(=O)OCC1CCCO1 (stereo not given)		3.1% (inactive)
COc1c2occc2c(OC)c2c(=O)cc(C)oc12		-15.5% [at 30.7 µM] (inactive)
CC(C)OC(=O)CCC(=O)OC(C)C		-9.76% (inactive)
Nc1nc(-c2ccccc2)c(Br)c(=O)[nH]1		16.4% (inactive)
C=CCSSCCC		5.07% (inactive)
CC1(C)[C@H]2CC[C@](C)(C2)[C@H]1O		7.11% [at 95.1 µM] (inactive)

Source: PubChem BioAssay (Tox21)
